Hits are enriched below; roughly 2.4% of the tested compounds scored in any of these assays.
D2 antagonist: HTS Assay for Allosteric Antagonists of the Human D2 Dopamine Receptor: Primary Screen for Antagonists; D(2) dopamine receptor (Homo sapiens), P14416; HEK293 TREx D2 cells, calcium flux, dopamine EC80; inhibition, % at 10 µM; 2% of 340,000 active; in the data active = inhibition above about 30%; inactive = below that, where a call was filed; also: 0% is about no effect
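Compounds are added to dye-loaded, induced HEK293 T-REx cells coupled to calcium release via D2; after a 3 min kinetic read an EC80 dopamine stimulus is given and fluorescence is recorded for 3 more min.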
D2 ag-1: Beta-Arrestin HTS for Positive Allosteric Modulators of the Human D2 Dopamine Receptor: Agonists; activation, % (test concentration not listed); 0.084% of 360,000 active; DiscoveRx PathHunter D2 beta-arrestin, luminescence, 90 min; 100% = 57 uM dopamine signal; AID 624465, 2012; D(2) dopamine receptor (Homo sapiens), P14416; in the data active = activation above about 40%; inconclusive = between about 15% and that limit
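DiscoveRx PathHunter D2 beta-arrestin cells (2,100/well) attached overnight, then compound-stimulated 90 min at 37 C in HBSS/10 mM HEPES/0.1% Tween-20 buffer; beta-galactosidase complementation read by luminescence after 1 h at ambient temperature. Dopamine 57 uM final (EC100) as control.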
D2 PAM-1: Beta-Arrestin HTS for Positive Allosteric Modulators of the Human D2 Dopamine Receptor: Potentiators; 0.23% of 360,000 active; DiscoveRx D2 beta-arrestin cells, luminescence, 90 min; 100% = 57 uM dopamine signal; potentiation, % (no concentration beside the values); in the data active = potentiation above about 50%; inconclusive = mostly about 30% to 49%
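D2 cells co-treated with compound plus 50 nM dopamine (EC20) for 90 min at 37 deg C to detect potentiation. Beta-arrestin recruitment was read as enzyme-fragment luminescence after 1 h at ambient temperature. Full response was set by 57 uM dopamine.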
D2 PAM-2: HTS Assay for Positive Allosteric Modulators of the Human D2 Dopamine Receptor: Primary Screen for Potentiators | D(2) dopamine receptor (Homo sapiens), P14416 | HEK293 T-REx D2, calcium flux, EC20 dopamine potentiation | potentiation, % at 10 µM | 0.34% of 340,000 active | AID 485347, 2010;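 active = potentiation over 3 SD above the plate norm, cut at about 30% in these data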; also: 0% is about no effect
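Tetracycline-induced HEK293 T-REx cells force-coupled to calcium signalling expressed D2; compounds were pin-added after a 10 s baseline, read kinetically 180 s, then an EC20 dopamine challenge followed with a further 180 s calcium read.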
D2 ag-2: HTS Assay for Allosteric Agonists of the Human D2 Dopamine Receptor: Primary Screen for Agonists; D(2) dopamine receptor (Homo sapiens), P14416; HEK293 T-REx D2 cells, calcium flux agonist mode; activation, % at 2 µM; 0.53% of 340,000 active; AID 485358, 2010;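 active = activation over 3 SD above normal in the single-dose calcium agonist read, cut at about 30% in these data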; also: 0% is about no effect
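Agonism scored from kinetic calcium signal (1 read/sec, 180 s) following compound pin transfer, after a 10 s baseline. Cells: HEK293 Trex line expressing inducible D2 receptor coupled to calcium, dye-loaded after overnight culture at 30 C.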
D3 arrestin ag: qHTS of D3 Dopamine Receptor Agonist: D3 Dopamine Receptor B-arrestin Agonist Confirmatory Assay; AID 720506, 2013; 4% of 2,300 active; shares compounds with D2 ag-2; DiscoveRx D3 beta-arrestin cells, luminescence, 90 min; Potency, µM (highest dose often 76.9 µM), without a hit: at the top dose activation, most hits filed as activators;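 also: potency is read from the fitted curve at half-maximal effect; 100% = dopamine control response; nearly all actives have a fitted effect of over 70% in size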
Target sequence (P35462 whole entry, looked up): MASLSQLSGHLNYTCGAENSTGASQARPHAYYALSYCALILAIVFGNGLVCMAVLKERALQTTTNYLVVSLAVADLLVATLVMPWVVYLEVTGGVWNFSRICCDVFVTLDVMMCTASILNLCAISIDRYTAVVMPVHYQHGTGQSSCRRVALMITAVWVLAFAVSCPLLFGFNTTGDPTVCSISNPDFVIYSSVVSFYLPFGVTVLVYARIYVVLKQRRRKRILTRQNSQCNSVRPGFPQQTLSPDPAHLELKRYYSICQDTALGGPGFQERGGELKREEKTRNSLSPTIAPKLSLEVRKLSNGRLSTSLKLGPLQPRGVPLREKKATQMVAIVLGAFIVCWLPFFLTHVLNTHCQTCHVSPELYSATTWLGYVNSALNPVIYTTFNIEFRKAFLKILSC
D2 ag-3: qHTS of D3 Dopamine Receptor Agonist: D2 Dopamine Receptor B-arrestin Agonist Counterscreen; shares compounds with D2 ag-2; DiscoveRx PathHunter D2 beta-arrestin, luminescence, 90 min; response scale: percent relative to full dopamine signal; Potency, µM (series often up to 76.9 µM), for the others: at the highest dose activation, hits mostly activators; 5.9% of 2,300 active; AID 720507, 2013; also: potency is read from the fitted curve at half-maximal effect; % of control where 0% means no effect; nearly all actives have a fitted effect of over 70% in size
Starred values were filed as active, the others as inactive; ? = inconclusive; / = no result shown; ! = not confirmed by another sample. Unless noted, calls follow the shape of the dose curve; as a rule, active = well fitted activation curve with a large enough effect; inconclusive = small, poorly fitted or top-dose-only effect; inactive = flat fitted curve, though single readings scatter.

SMILES	D2 antagonist	D2 ag-1	D2 PAM-1	D2 PAM-2	D2 ag-2	D3 arrestin ag	D2 ag-3
CCc1nc2ccc(C(=O)NCCCN(C)C)cn2c1N(CC)CCOC	/	-3	-11	/	/	/	/
Cn1c(=O)c2cn3ncccc3c2n(C)c1=O	13	/	/	3	0	/	/
COc1ccccc1CN1CC(C(=O)NC2(c3ccccc3)CC2)CCC1=O (stereo not drawn)	-2	-6	12	6	0	/	/
COc1ccccc1CNC(=O)COC(=O)C1CCN(S(=O)(=O)c2c(Cl)cccc2Cl)CC1	/	4	1	/	/	/	/
CN1/C(=C\C(=O)c2cncc(Br)c2)C(C)(C)c2ccccc21	-9	-2	-25	-6	-1	/	/
CC(=O)c1sc2nsc(SCCN3CCCCC3)c2c1N	-14	2	-14	-3	5	/	/
O=C(c1ccnc(Cl)c1)N1CCCC(N2CCN(c3ccccc3F)CC2)C1 (stereo not drawn)	25	3	0	-6	24	19%	19%
COc1ccc([C@H]2CC(=O)C=C(c3ccc(O)cc3)C2)cc1OC	-10	1	10	9	14	16%	9%
O=C1C2CCCCN2C(=O)N1CCN1CCN(c2ccc(F)cc2)CC1 (stereo not drawn)	/	-3	-5	/	/	/	/
Cc1ccc2c(=O)c(C(=O)c3ccccc3)cn(CC(=O)Nc3ccc4c(c3)OCCO4)c2n1	/	/	/	-11	/	/	/
CC(C)N=c1scc(-c2ccco2)n1/N=C/c1ccc(O)c(O)c1	3	9	15	-3	3	/	/
Cc1[nH]c2ccccc2c1C(=O)CN1C(=O)C(=O)N(C2CCCC2)C1=O	-3	0	-2	6	0	-15%	-5%
COc1ccc(NC(=O)c2ccc(NC(=O)CCS(=O)(=O)c3cccs3)cc2)cc1OC	/	/	/	4	0	/	/
CC(NC(=O)c1ccc2c(c1)OCO2)C(c1cccs1)N1CCN(c2ccccc2)CC1 (stereo not drawn)	-8	-2	-1	-24	43*	0%	3%
CCC(C)C(=O)N1CCc2cc(-c3csc(N)n3)ccc21 (stereo not drawn)	-1	11	-1	-2	15	4%	6%
CCc1nnc(NC(=O)c2ccc(-c3ccc(Cl)cc3)o2)s1	-4	0	-23	2	0	/	/
CCC(C)c1ccccc1OCC(=O)Nc1ccc(S(=O)(=O)Nc2cc(C)on2)cc1 (stereo not drawn)	/	/	/	7	-1	/	/
CC(Oc1ccc(F)cc1)C(=O)N1CCC(c2nc3ccccc3s2)CC1 (stereo not drawn)	/	/	/	/	-1	/	/
CC(C)(O[C@@H]1O[C@H](CO)[C@@H](O)[C@H](O)[C@H]1O)[C@@H]1CC=C(C(=O)O)CC1	-18	-2	5	10	-1	-3%	-2%
CC1CCN(c2nc3ccccc3nc2SCC(=O)Nc2ccccc2C(C)C)CC1	/	/	/	2	0	/	/
N#CC[C@H](Cc1ccccc1)N1CCN(CCc2ccccc2)CCC1=O	34*	-2	-20	-17	50*	15%	1%
COc1cccc(S(=O)(=O)NC2CCN(C#N)C2)c1 (stereo not drawn)	1	/	/	5	0	-6%	-2%
O=C(CCN1CCN(c2ccccc2)CC1)Nc1ccccc1	53*	4	1	-27	73*	9%	23%
Oc1ccc(CN2CCCCC2)c2cccnc12	3	0	-2	-5	1	/	/
CN(CCOc1ccccc1)CC(O)COc1ccccc1 (stereo not drawn)	51*	-4	-16	-29	2	/	/
SMILES	D2 antagonist	D2 ag-1	D2 PAM-1	D2 PAM-2	D2 ag-2	D3 arrestin ag	D2 ag-3
CC1(C)CC(=O)C=C(/C=C/c2ccccc2)C1	-7	-4	-15	10	-2	-5%	0%
O=C(Nc1cccc(S(=O)(=O)N2CCCCC2)c1)C1CCCN1S(=O)(=O)c1ccccc1F (stereo not drawn)	22	3	25	-6	5	1%	16%
CCCN(CC(=O)Nc1ccccc1OC)CC(=O)c1c(N)n(Cc2ccccc2)c(=O)n(C)c1=O	/	-4	-21	/	/	/	/
C/C(=N\NC(=O)c1nnn(-c2nonc2N)c1-c1ccc2c(c1)OCO2)c1ccc(C)cc1	14	-1	-4	8	16	-4%	-1%
O=C(OCCN1C(=O)c2ccccc2C1=O)c1cc(S(=O)(=O)N2CCOCC2)ccc1Cl	-7	3	-7	15	0	/	/
O=C1C(=O)N(CCCn2ccnc2)C(c2cccnc2)/C1=C(/O)c1ccc(F)cc1 (stereo not drawn)	24	-1	-5	-22	40*	-9%	-3%
Nc1nc(CSc2nnnn2-c2ccccc2)nc(N2CCCc3ccccc32)n1	0	-3	-11	-6	8	/	/
O=[N+]([O-])c1cccc(-c2ccc(CN3CCN(c4ccccc4)CC3)o2)c1	47*	4	-16	-22	52*	3%	14%
CCOC(=O)C1CCCN(C(=O)c2cc(-c3ccncc3)nc3ccccc23)C1 (stereo not drawn)	-4	-4	9	8	0	/	/
O=C(c1ccco1)N1CCN(Cc2ccc(Br)cc2)CC1	80*	58*	?	-20	79*	?	16µM*
O=C(OCc1ccco1)c1ccc2c(c1)N(Cc1ccc([N+](=O)[O-])cc1)C(=O)c1ccccc1S2	/	/	/	8	0	/	/
COc1ccc(/C=N/Nc2nc(-c3cccc(S(=O)(=O)N4CCCC4)c3)cs2)cc1OC	6	5	10	1	0	/	/
Cc1ccc(C(C)C)c(OCC(=O)Nc2ccc(O)c(-c3nc4cc(Cl)ccc4o3)c2)c1	/	/	/	10	1	/	/
CCCN(CC1CC1)C(=O)COC(=O)c1oc2c(F)cccc2c1C	41*	?	15	-18	43*	25%	?
COc1ccc(-c2nc(CN3CCN(C(=O)c4ccco4)CC3)c(C)o2)c(F)c1	25	?	15	-16	61*	?	?
